For seven sequences, binding signal results are on record in paper PMC4081100, “A DNA-binding-site landscape and regulatory network analysis for NAC transcription factors in Arabidopsis thaliana”.

Test in all cases: universal protein binding microarray (PBM); transcription factors of Arabidopsis thaliana; high values mean tight binding
Conditions in all cases: protein: recombinant; tags: GST; chain copies: 2; dsDNA, one strand shown

One assay concerns the target T1, GST-ANAC092(1-176) (Arabidopsis thaliana, UniProt Q9FKA0 1-176).
T1 sequence: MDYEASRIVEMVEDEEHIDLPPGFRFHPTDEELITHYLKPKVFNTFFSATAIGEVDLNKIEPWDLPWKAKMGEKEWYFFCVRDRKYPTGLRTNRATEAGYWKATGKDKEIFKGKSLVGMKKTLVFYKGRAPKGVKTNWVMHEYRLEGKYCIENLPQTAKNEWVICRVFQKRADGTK
The method in brief: (§1)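 Cells were induced to make GST-tagged NAC-domain, full-length or DNA-binding-domain proteins, and zinc acetate was added for zinc-finger proteins. These proteins were purified on glutathione–Sepharose 4B, quantified by A280 or anti-GST western blot, and applied in duplicate at 200 to 500 nM final to custom all-10-mer Agilent 4 × 180K arrays that primer extension had made double-stranded. Binding is given as the normalised enrichment score (E-score) for scored gapped and ungapped 8-mers.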

For a further assay, the target named is GST-NTL6(1-168) (Arabidopsis thaliana, UniProt Q9SCK6 1-168). The method in brief:
as §1

Another assay addresses T2, GST-ANAC055(1-171) (Arabidopsis thaliana, UniProt Q9LDY8 1-171).
T2 sequence: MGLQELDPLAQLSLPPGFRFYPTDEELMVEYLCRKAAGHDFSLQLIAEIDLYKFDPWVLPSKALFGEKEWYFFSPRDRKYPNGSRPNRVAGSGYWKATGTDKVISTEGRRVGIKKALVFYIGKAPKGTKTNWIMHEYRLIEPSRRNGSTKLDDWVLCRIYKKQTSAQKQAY
Summed up:
as §1

Another assay concerns the target T3, GST-ATAF1 NAC domain (Arabidopsis thaliana, UniProt Q39013 7-158).
T3 sequence: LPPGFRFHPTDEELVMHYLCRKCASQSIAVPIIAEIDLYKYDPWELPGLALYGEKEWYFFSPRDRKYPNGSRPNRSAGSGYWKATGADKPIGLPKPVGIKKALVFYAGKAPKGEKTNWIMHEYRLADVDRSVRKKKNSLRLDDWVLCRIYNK
Summed up:
as §1

Assay [1] concerns the target T4, GST-ANAC092(1-285) full length (Arabidopsis thaliana, UniProt Q9FKA0 1-285).
T4 sequence: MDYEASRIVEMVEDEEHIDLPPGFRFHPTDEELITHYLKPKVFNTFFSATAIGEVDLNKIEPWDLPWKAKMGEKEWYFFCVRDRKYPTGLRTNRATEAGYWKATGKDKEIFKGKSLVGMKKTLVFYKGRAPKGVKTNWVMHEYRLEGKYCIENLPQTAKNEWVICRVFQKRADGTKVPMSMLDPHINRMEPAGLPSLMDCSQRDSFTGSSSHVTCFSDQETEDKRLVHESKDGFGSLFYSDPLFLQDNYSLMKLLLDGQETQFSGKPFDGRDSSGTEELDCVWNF
Summed up: as §1

Another assay addresses T5, GST-NST2(1-184) (Arabidopsis thaliana, UniProt Q9M274 1-184).
T5 sequence: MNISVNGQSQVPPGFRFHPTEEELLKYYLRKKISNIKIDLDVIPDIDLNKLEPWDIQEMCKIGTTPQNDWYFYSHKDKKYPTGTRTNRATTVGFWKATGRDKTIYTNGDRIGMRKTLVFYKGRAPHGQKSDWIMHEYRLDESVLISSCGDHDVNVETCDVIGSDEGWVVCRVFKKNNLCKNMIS
Summed up: as §1

The next assay has as its target T6, GST-NTL8 NAC domain (Arabidopsis thaliana, UniProt Q9XIN7 14-156).
T6 sequence: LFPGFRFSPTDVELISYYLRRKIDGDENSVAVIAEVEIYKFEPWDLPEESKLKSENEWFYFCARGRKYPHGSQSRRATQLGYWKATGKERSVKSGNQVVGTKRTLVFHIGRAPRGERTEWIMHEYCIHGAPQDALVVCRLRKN
Summed up: as §1

The next assay has as its target T7, GST-SND1(1-203) (Arabidopsis thaliana, UniProt Q9LPI7 1-203).
T7 sequence: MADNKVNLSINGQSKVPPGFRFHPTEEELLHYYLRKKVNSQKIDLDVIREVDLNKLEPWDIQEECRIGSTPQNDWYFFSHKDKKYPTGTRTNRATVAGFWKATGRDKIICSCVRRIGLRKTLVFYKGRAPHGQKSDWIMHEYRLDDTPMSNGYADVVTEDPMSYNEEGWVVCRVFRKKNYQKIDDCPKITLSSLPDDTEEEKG
The method in brief: as §1

A further assay deals with T8, GST-VND3 NAC domain (Arabidopsis thaliana, UniProt Q9FH59 12-162).
T8 sequence: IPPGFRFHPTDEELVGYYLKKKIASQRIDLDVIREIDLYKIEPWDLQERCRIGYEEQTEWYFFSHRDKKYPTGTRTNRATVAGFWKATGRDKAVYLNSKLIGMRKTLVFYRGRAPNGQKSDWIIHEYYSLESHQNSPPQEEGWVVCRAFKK
Summed up:
as §1

The next assay addresses T9, GST-VND7 NAC domain (Arabidopsis thaliana, UniProt Q9C8W9 9-158).
T9 sequence: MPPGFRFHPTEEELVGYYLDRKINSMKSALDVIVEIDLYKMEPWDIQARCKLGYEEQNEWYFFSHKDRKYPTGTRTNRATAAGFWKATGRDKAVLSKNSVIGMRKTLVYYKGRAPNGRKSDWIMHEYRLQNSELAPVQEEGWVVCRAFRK
Summed up:
as §1

The target in the next assay is T10, GST-ANAC019 NAC domain (Arabidopsis thaliana, UniProt Q9C932 14-162).
T10 sequence: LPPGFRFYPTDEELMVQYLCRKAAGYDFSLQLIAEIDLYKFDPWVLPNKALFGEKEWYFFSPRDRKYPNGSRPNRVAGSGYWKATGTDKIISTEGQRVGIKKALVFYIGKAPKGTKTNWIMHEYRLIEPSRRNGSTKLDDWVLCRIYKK
The method in brief:
as §1

For the next assay, the target named is T11, GST-NAP(1-166) (Arabidopsis thaliana, UniProt O49255 1-166).
T11 sequence: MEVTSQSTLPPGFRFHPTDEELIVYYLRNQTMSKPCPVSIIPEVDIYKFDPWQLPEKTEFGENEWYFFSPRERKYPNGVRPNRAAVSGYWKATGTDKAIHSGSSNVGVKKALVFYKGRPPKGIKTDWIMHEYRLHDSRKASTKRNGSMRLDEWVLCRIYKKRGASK
Summed up: as §1

GST-NTL6(1-168), sequence (Q9SCK6 1-168): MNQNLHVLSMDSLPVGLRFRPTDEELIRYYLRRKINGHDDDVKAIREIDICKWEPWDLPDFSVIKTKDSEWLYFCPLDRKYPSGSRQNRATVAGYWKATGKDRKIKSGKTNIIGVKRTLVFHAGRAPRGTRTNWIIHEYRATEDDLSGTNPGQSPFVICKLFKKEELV

In the case of AAGCAACC, the binding signal in the assay with GST-ANAC092(1-176) was determined as 0.425 E-score; in the assay with GST-NTL6(1-168) it was 0.329 E-score; with GST-ANAC055(1-171), 0.0668 E-score; in the assay with GST-ATAF1 NAC domain, 0.0659 E-score; in assay [1], 0.453 E-score; in the assay with GST-NST2(1-184) it was 0.349 E-score. Also, the binding signal with GST-NTL8 NAC domain was found to be 0.301 E-score; with GST-SND1(1-203), 0.479 E-score; with GST-VND3 NAC domain it was 0.114 E-score; with GST-VND7 NAC domain, 0.136 E-score.
As for ATTGCTTG, the binding signal came to 0.355 E-score with GST-ANAC092(1-176); 0.228 E-score in the assay with GST-NTL6(1-168); 0.19 E-score with GST-ANAC019 NAC domain; 0.115 E-score in the assay with GST-ANAC055(1-171); 0.408 E-score in [1]; 0.296 E-score with GST-NST2(1-184). The binding signal in the assay with GST-NTL8 NAC domain was determined as 0.143 E-score; in the assay with GST-SND1(1-203), 0.406 E-score; in the assay with GST-VND3 NAC domain it was 0.223 E-score; with GST-VND7 NAC domain, 0.218 E-score.
For the sequence CTAAGCAA, the binding signal came out at 0.201 E-score with GST-ANAC092(1-176); 0.461 E-score in the assay with GST-NTL6(1-168); 0.0628 E-score with GST-ANAC019 NAC domain; 0.314 E-score in [1]; 0.272 E-score with GST-NST2(1-184); 0.254 E-score with GST-NTL8 NAC domain. Further, the binding signal came to 0.473 E-score with GST-SND1(1-203), 0.134 E-score with GST-VND3 NAC domain and 0.184 E-score with GST-VND7 NAC domain.
Take ATTGCTTC: the binding signal in the assay with GST-ANAC092(1-176) came to 0.259 E-score; with GST-NTL6(1-168), 0.348 E-score; in the assay with GST-ANAC019 NAC domain it was 0.108 E-score; with GST-ANAC055(1-171), 0.0988 E-score; in [1], 0.351 E-score; with GST-NST2(1-184), 0.259 E-score. Further, the binding signal with GST-NTL8 NAC domain worked out at 0.278 E-score; with GST-SND1(1-203), 0.411 E-score; with GST-VND3 NAC domain, 0.143 E-score; in the assay with GST-VND7 NAC domain, 0.213 E-score.
Take ATTACTTA: the binding signal with GST-ANAC092(1-176) was 0.279 E-score; with GST-NTL6(1-168) it was 0.49 E-score; with GST-ANAC055(1-171), 0.191 E-score; with GST-ATAF1 NAC domain, 0.168 E-score; in [1] it was 0.349 E-score; with GST-NAP(1-166), 0.0737 E-score. Moreover, the binding signal with GST-NST2(1-184) was 0.296 E-score; in the assay with GST-NTL8 NAC domain it was 0.31 E-score; with GST-SND1(1-203), 0.38 E-score; in the assay with GST-VND3 NAC domain, 0.21 E-score; in the assay with GST-VND7 NAC domain, 0.154 E-score.
Consider GAGGTAAC, for which the binding signal amounted to 0.191 E-score in the assay with GST-ANAC092(1-176); 0.155 E-score in the assay with GST-NTL6(1-168); 0.078 E-score with GST-ANAC019 NAC domain; 0.0779 E-score with GST-ATAF1 NAC domain; 0.2 E-score in [1]; 0.078 E-score with GST-NST2(1-184). For the same sequence, the binding signal was determined as 0.437 E-score in the assay with GST-NTL8 NAC domain, 0.236 E-score in the assay with GST-SND1(1-203), 0.0659 E-score with GST-VND3 NAC domain and 0.0864 E-score in the assay with GST-VND7 NAC domain.
For the sequence AGAAGCAA, the binding signal in the assay with GST-ANAC092(1-176) amounted to 0.381 E-score; with GST-NTL6(1-168), 0.361 E-score; with GST-ANAC019 NAC domain it was 0.0522 E-score; in the assay with GST-ANAC055(1-171), 0.119 E-score; with GST-ATAF1 NAC domain it was 0.0783 E-score; in [1], 0.42 E-score. Further, the binding signal with GST-NST2(1-184) was 0.284 E-score; with GST-NTL8 NAC domain, 0.218 E-score; in the assay with GST-SND1(1-203), 0.382 E-score; in the assay with GST-VND3 NAC domain, 0.109 E-score; with GST-VND7 NAC domain, 0.234 E-score.
